Measurements taken from PubChem BioAssay AID1159580 (chemical genetic matrix, 2015).
The campaign covered roughly 5,500 compounds. About 2,000 (36%) were called active. About 18% were inconclusive and are not listed. Rule as the data show it: active = normalized growth mostly below about 0.91 (no sharp cut-off); inconclusive = no clear call, values can overlap the other calls; inactive = mostly above about 0.92. The list shows a part of the results.

Assay: chemical genetic growth profiling, strain panel (AID 1159580);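 also: tested at 20 µM; growth read once vehicle control cultures reached saturation at 30 °C; 1 = growth at the plate median or of vehicle wells; lower values mean less growth of the strain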
Conditions: growth OD

Measured: normalized growth

CC(=O)O[C@H]1C[C@@]2(C)[C@@H](C[C@@H](O)C3[C@]2(C)CC[C@H]2[C@H](C)[C@H](O)CC[C@]32C)/C1=C(/CCC=C(C)C)C(=O)O (some centres undefined)
inactive: S. cerevisiae deletion strains, locus YJL187C, strain SWE1 (second series), hits give low values 1.01 | S. cerevisiae deletion strains, locus YJL187C, strain SWE1, hits give low values 1.04 | S. cerevisiae deletion strains, locus YJR043C, strain POL32, hits give low values 1 | S. cerevisiae deletion strains, locus YJR066W, strain TOR1, hits give low values 0.983 | S. cerevisiae deletion strains, locus YKL009W, strain mrt4, hits give low values 0.99 | S. cerevisiae deletion strains, locus YKL068W, hits give low values 1.01 | S. cerevisiae deletion strains, locus YKL085W, strain MDH1 (second series), hits give low values 0.997 | S. cerevisiae deletion strains, locus YKL085W, strain MDH1, hits give low values 0.997 | S. cerevisiae deletion strains, locus YKL160W, strain elf1, hits give low values 1.07 | S. cerevisiae deletion strains, locus YKL190W, strain CNB1, hits give low values 1.01 | S. cerevisiae deletion strains, locus YKR001C, strain vps1, hits give low values 1.03 | S. cerevisiae deletion strains, locus YKR026C, strain gcn3, hits give low values 1.01 | S. cerevisiae deletion strains, locus YKR091W, strain srl3, hits give low values 1.03 | S. cerevisiae deletion strains, locus YLL001W, strain dnm1, hits give low values 1.04 | S. cerevisiae deletion strains, locus YLL026W, hits give low values 1.02 | S. cerevisiae deletion strains, locus YLL041C, strain sdh2, hits give low values 1.02 | S. cerevisiae deletion strains, locus YLR027C, strain aat2, hits give low values 1.01 | S. cerevisiae deletion strains, locus YLR039C, strain RIC1, hits give low values 0.996 | S. cerevisiae deletion strains, locus YLR058C, strain SHM2, hits give low values 1.04 | S. cerevisiae deletion strains, locus YLR102C, strain apc9, hits give low values 1.02 | S. cerevisiae deletion strains, locus YLR113W, strain HOG1, hits give low values 0.957 | S. cerevisiae deletion strains, locus YLR221C, strain rsa3, hits give low values 1.06 | S. cerevisiae deletion strains, locus YLR258W, strain gsy2, hits give low values 1.03 | S. cerevisiae deletion strains, locus YLR262C, strain YPT6 (second series), hits give low values 0.991 | S. cerevisiae deletion strains, locus YLR262C, strain YPT6, hits give low values 0.997 | S. cerevisiae deletion strains, locus YLR268W, strain sec22, hits give low values 1.01 | S. cerevisiae deletion strains, locus YLR320W, strain mms22, hits give low values 1.06 | S. cerevisiae deletion strains, locus YLR330W, strain CHS5, hits give low values 1.01 | S. cerevisiae deletion strains, locus YLR342W, strain FKS1 (second series), hits give low values 1.03 | S. cerevisiae deletion strains, locus YLR342W, strain FKS1, hits give low values 1.04 | S. cerevisiae deletion strains, locus YLR357W, strain rsc2, hits give low values 1.1 | S. cerevisiae deletion strains, locus YLR370C, strain arc18, hits give low values 1.03 | S. cerevisiae deletion strains, locus YLR371W, strain rom2, hits give low values 1.01 | S. cerevisiae deletion strains, locus YLR384C, strain iki3, hits give low values 1.04 | S. cerevisiae deletion strains, locus YLR418C, strain cdc73, hits give low values 1.05 | S. cerevisiae deletion strains, locus YML016C, strain PPZ1, hits give low values 1 | S. cerevisiae deletion strains, locus YML032C, strain rad52, hits give low values 1.02 | S. cerevisiae deletion strains, locus YML120C, strain ndi1, hits give low values 1.05 | S. cerevisiae deletion strains, locus YML124C, strain tub3, hits give low values 1.03 | S. cerevisiae deletion strains, locus YMR058W, strain fet3, hits give low values 1.03 | S. cerevisiae deletion strains, locus YMR078C, strain ctf18, hits give low values 1.02 | S. cerevisiae deletion strains, locus YMR125W, strain sto1, hits give low values 1.04 | S. cerevisiae deletion strains, locus YMR129W, hits give low values 1.02 | S. cerevisiae deletion strains, locus YMR205C, strain PFK2, hits give low values 1.04 | S. cerevisiae deletion strains, locus YMR223W, strain ubp8, hits give low values 1.05 | S. cerevisiae deletion strains, locus YMR231W, strain pep5, hits give low values 1.02 | S. cerevisiae deletion strains, locus YMR307W, strain GAS1, hits give low values 0.995 | S. cerevisiae deletion strains, locus YNL067W, strain RPL9B, hits give low values 1.01 | S. cerevisiae deletion strains, locus YNL071W, strain lat1, hits give low values 1.03 | S. cerevisiae deletion strains, locus YNL153C, strain GIM3, hits give low values 1.02 | S. cerevisiae deletion strains, locus YNL183C, strain NPR1, hits give low values 0.936 | S. cerevisiae deletion strains, locus YNL209W, strain ssb2, hits give low values 1.03 | S. cerevisiae deletion strains, locus YNL233W, strain BNI4, hits give low values 1.01 | S. cerevisiae deletion strains, locus YNL248C, strain rpa49, hits give low values 1.05 | S. cerevisiae deletion strains, locus YNL250W, strain rad50, hits give low values 1.03 | S. cerevisiae deletion strains, locus YNL271C, strain bni1, hits give low values 1.02 | S. cerevisiae deletion strains, locus YNL298W, strain CLA4, hits give low values 1.02 | S. cerevisiae deletion strains, locus YNL307C, strain MCK1, hits give low values 1.03 | S. cerevisiae deletion strains, locus YNL322C, strain KRE1 (second series), hits give low values 1.05 | S. cerevisiae deletion strains, locus YNR049C, strain mso1, hits give low values 1.05 | S. cerevisiae deletion strains, locus YNR052C, strain pop2, hits give low values 1.03 | S. cerevisiae deletion strains, locus YOL012C, strain htz1 1.07 | S. cerevisiae deletion strains, locus YOL147C, strain pex11, hits give low values 1.04 | S. cerevisiae deletion strains, locus YOR001W, strain rrp6, hits give low values 1.01 | S. cerevisiae deletion strains, locus YOR061W, strain CKA2, hits give low values 0.999 | S. cerevisiae deletion strains, locus YOR069W, strain VPS5, hits give low values 1.02 | S. cerevisiae deletion strains, locus YOR070C, strain gyp1, hits give low values 1.03 | S. cerevisiae deletion strains, locus YOR080W, strain dia2, hits give low values 1.04 | S. cerevisiae deletion strains, locus YOR083W, strain WHI5, hits give low values 1.06 | S. cerevisiae deletion strains, locus YOR106W, strain vam3, hits give low values 1.04 | S. cerevisiae deletion strains, locus YOR136W, strain idh2, hits give low values 1.02 | S. cerevisiae deletion strains, locus YOR144C, strain elg1, hits give low values 1.02 | S. cerevisiae deletion strains, locus YOR184W, strain ser1, hits give low values 1.02 | S. cerevisiae deletion strains, locus YOR231W, strain MKK1, hits give low values 0.956 | S. cerevisiae deletion strains, locus YOR265W, strain rbl2, hits give low values 1.02 | S. cerevisiae deletion strains, locus YOR270C, strain vph1, hits give low values 1 | S. cerevisiae deletion strains, locus YOR290C, strain snf2, hits give low values 0.974 | S. cerevisiae deletion strains, locus YOR316C, strain cot1, hits give low values 1.02 | S. cerevisiae deletion strains, locus YPL051W, strain arl3, hits give low values 1.04 | S. cerevisiae deletion strains, locus YPL078C, strain atp4, hits give low values 1.02 | S. cerevisiae deletion strains, locus YPL106C, strain sse1, hits give low values 1.07 | S. cerevisiae deletion strains, locus YPL240C, strain hsp82, hits give low values 1.03 | S. cerevisiae deletion strains, locus YPL256C, strain CLN2, hits give low values 0.986 | S. cerevisiae deletion strains, locus YPR119W, strain clb2, hits give low values 1.02 | S. cerevisiae deletion strains, locus YPR141C, strain kar3, hits give low values 1.03 | S. cerevisiae deletion strains, locus YPR163C, strain tif3, hits give low values 1.04 | S. cerevisiae deletion strains, locus YPR167C, strain met16, hits give low values 1.03 | S. cerevisiae deletion strains, strain wtn01, hits give low values 1.02 | S. cerevisiae strains, strain wild type, hits give low values 1.01
